Data taken from PubChem BioAssay AID1159580 (chemical genetic matrix, 2015).
Where “and” joins values, the source holds several entries; their conditions need not be identical. Identical values can stand only once. The campaign covered roughly 5,500 compounds. About 2,000 (36%) were called active. Inconclusive results (about 18%) are left out. Cut-off read from the data, not from the text of the source: active = normalized growth mostly below about 0.91 (no sharp cut-off); inconclusive = no clear call, values can overlap the other calls; inactive = mostly above about 0.92. This is one part of the list.

Experiment: chemical genetic growth profiling, strain panel (AID 1159580);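 note: tested at 20 µM; growth read once vehicle control cultures reached saturation at 30 °C; 1 = growth at the plate median or of vehicle wells; lower values mean less growth of the strain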
Details: S. cerevisiae deletion strains, growth OD

Measured: normalized growth

CS(=O)(=O)c1ccc(C2=C(c3ccccc3)C(=O)OC2)cc1
inactive: locus YAL013W, strain DEP1, active compounds read low 0.996 | locus YAL021C, strain ccr4, active compounds read low 0.955 | locus YAL026C, strain drs2, active compounds read low 0.985 | locus YAL030W, strain snc1, active compounds read low 0.971 | locus YBL061C, strain skt5, active compounds read low 0.972 | locus YBR009C, strain hhf1, active compounds read low 0.959 | locus YBR021W, strain FUR4, active compounds read low 0.986 | locus YBR023C, strain chs3, active compounds read low 0.979 | locus YBR171W, strain sec66, active compounds read low 0.983 | locus YBR229C, strain ROT2, active compounds read low 1 | locus YBR231C, strain swc5, active compounds read low 1 | locus YBR279W, strain paf1, active compounds read low 0.987 | locus YCL011C, strain gbp2, active compounds read low 0.975 | locus YCL016C, strain dcc1, active compounds read low 0.98 | locus YCL029C, strain bik1, active compounds read low 0.994 | locus YCL061C, strain MRC1, active compounds read low 0.986 | locus YCL069W, strain vba3, active compounds read low 0.976 | locus YCR088W, strain abp1, active compounds read low 0.985 | locus YDL005C, strain med2, active compounds read low 0.983 | locus YDL035C, strain GPR1, active compounds read low 0.973 | locus YDL040C, strain nat1, active compounds read low 0.984 | locus YDL074C, strain BRE1, active compounds read low 0.929 | locus YDL101C, strain DUN1, active compounds read low 0.99 | locus YDL134C, strain PPH21, active compounds read low 1.01 | locus YDL185W, strain tfp1, active compounds read low 0.963 | locus YDL192W, strain arf1, active compounds read low 0.98 | locus YDR001C, strain nth1, active compounds read low 0.985 | locus YDR069C, strain doa4, active compounds read low 0.967 | locus YDR101C, strain arx1, active compounds read low 0.995 | locus YDR137W, strain rgp1, active compounds read low 1.02 | locus YDR150W, strain NUM1, active compounds read low 0.991 | locus YDR159W, strain sac3, active compounds read low 0.968 | locus YDR162C, strain NBP2, active compounds read low 0.979 | locus YDR195W, strain ref2 0.963 | locus YDR297W, strain sur2, active compounds read low 0.983 | locus YDR318W, strain mcm21, active compounds read low 0.983 | locus YDR334W, strain swr1, active compounds read low 0.968 | locus YDR335W, strain msn5, active compounds read low 0.982 | locus YDR388W, active compounds read low 0.991 | locus YDR392W, strain spt3, active compounds read low 0.954 | locus YDR502C, strain sam2, active compounds read low 0.983 | locus YEL003W, strain gim4, active compounds read low 0.977 | locus YEL037C, strain rad23, active compounds read low 0.992 | locus YEL061C, strain CIN8 (second series), active compounds read low 0.97 | locus YEL061C, strain CIN8, active compounds read low 0.984 | locus YER015W, strain faa2, active compounds read low 0.98 | locus YER016W, strain bim1, active compounds read low 0.985 | locus YER110C, active compounds read low 0.988 | locus YER111C, strain swi4, active compounds read low 0.978 | locus YER155C, strain BEM2 (second series), active compounds read low 0.98 | locus YER155C, strain BEM2, active compounds read low 1.04 | locus YER167W, strain BCK2, active compounds read low 0.989 | locus YFR010W, strain ubp6, active compounds read low 0.961 | locus YGL078C, strain dbp3, active compounds read low 0.996 | locus YGL086W, strain mad1, active compounds read low 0.983 | locus YGL167C, strain pmr1, active compounds read low 0.971 | locus YGL173C, strain kem1, active compounds read low 0.989 | locus YGL227W, strain vid30, active compounds read low 0.969 | locus YGL240W, strain doc1, active compounds read low 0.975 | locus YGL248W, strain PDE1, active compounds read low 1 | locus YGL253W, strain hxk2, active compounds read low 0.987 | locus YGR078C, strain PAC10, active compounds read low 0.957 | locus YGR135W, strain pre9, active compounds read low 0.979 | locus YGR229C, strain SMI1, active compounds read low 0.971 | locus YGR252W, strain gcn5, active compounds read low 0.967 | locus YHR013C, strain ard1, active compounds read low 0.971 | locus YHR027C, strain rpn1, active compounds read low 0.963 | locus YHR030C, strain SLT2, active compounds read low 0.994 and 1.03 | locus YHR079C, strain IRE1 (second series), active compounds read low 0.992 | locus YHR079C, strain IRE1, active compounds read low 1.03 | locus YHR094C, strain hxt1, active compounds read low 0.984 | locus YHR129C, strain ARP1, active compounds read low 1 | locus YHR142W, strain chs7, active compounds read low 0.984 | locus YHR200W, strain rpn10, active compounds read low 0.969 | locus YIL066C, strain RNR3, active compounds read low 1.01 | locus YIL073C, strain SPO22, active compounds read low 0.936 | locus YIL125W, strain kgd1, active compounds read low 0.999 | locus YIR030C, strain dcg1, active compounds read low 0.987 | locus YJL092W, strain hpr5, active compounds read low 0.984 | locus YJL095W, strain BCK1 (second series), active compounds read low 0.977 | locus YJL095W, strain BCK1, active compounds read low 0.951 and 1.01 | locus YJL115W, strain asf1, active compounds read low 0.962 | locus YJL129C, strain trk1, active compounds read low 0.978 | locus YJL134W, strain LCB3, active compounds read low 0.998 | locus YJL154C, strain vps35, active compounds read low 0.991 | locus YJL164C, strain tpk1, active compounds read low 0.965 | locus YJL166W, strain qcr8, active compounds read low 0.986 | locus YJL168C, strain set2, active compounds read low 0.993 | locus YJL187C, strain SWE1 (second series), active compounds read low 0.989 | locus YJL187C, strain SWE1, active compounds read low 0.981 | locus YJR043C, strain POL32, active compounds read low 0.955
